{
  "source": "PubChem BioAssay (Tox21)",
  "note": "Several values for one entry are separate records, joined by “and”; a condition that tells them apart may be missing. Equal values may be shown once. Records with an inconclusive call do not appear. A call without a number means that no potency is given here. Values without a mark were called inactive. Activity calls are given as the source filed them. Calls come from the whole dose curve. Potency is the fitted concentration of half-maximal effect.",
  "data": [
    {"assay": "qHTS assay for small molecules that induce genotoxicity in human embryonic kidney cells expressing luciferase-tagged ATAD5 - cell viability (AID 651634); note: nearly all actives have a fitted effect of over 25% in size", "details": "HEK293T ATAD5-luc cells viability, CellTiter-Fluor, 15.5 h; series mostly up to 83.3 µM; activity, negative = cytotoxicity: at the top concentration", "in_short": "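Quantitative high-throughput format. HEK293T cells expressing ATAD5 fused to luciferase were plated at 2,000 cells/well and treated 15.5 hr with compound versus DMSO. Viability was determined by fluorescent live-cell protease substrate, 30 min at 37C.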", "units": {"activity, negative = cytotoxicity": "%"}, "values": [
      {"smiles": "O=CC(=O)c1ccccc1", "activity, negative = cytotoxicity": 4.53},
      {"smiles": "CC(C)NCC(O)c1ccc(O)c(O)c1", "note": "(centres undefined)", "Potency": "inactive"},
      {"smiles": "CN1[C@@H]2CC(OC(=O)[C@H](CO)c3ccccc3)C[C@H]1[C@@H]1O[C@@H]12", "note": "(some centres undefined)", "Potency": "inactive"},
      {"smiles": "O=C1NS(=O)(=O)c2ccccc21", "Potency": "inactive"},
      {"smiles": "CN[C@H]1CC[C@@H](c2ccc(Cl)c(Cl)c2)c2ccccc21", "activity, negative = cytotoxicity": -30.2},
      {"smiles": "COc1ccc(CN(CCN(C)C)c2ccccn2)cc1", "Potency": "inactive"},
      {"smiles": "O=c1[nH]cnc2c1ncn2[C@H]1CC[C@@H](CO)O1", "Potency": "inactive"},
      {"smiles": "O=C(Nc1ncc([N+](=O)[O-])s1)c1cccs1", "Potency": "26.6 µM (active)"},
      {"smiles": "CC(=O)CCC(=O)O", "Potency": "inactive"},
      {"smiles": "CC/C(=C(\\c1ccccc1)c1ccc(OCCN(C)C)cc1)c1ccccc1", "Potency": "29.8 µM (active) and 61.5 µM (active)"},
      {"smiles": "O=S1(=O)OC(c2ccc(O)cc2)(c2ccc(O)cc2)c2ccccc21", "Potency": "48.6 µM (active) and 8.63 µM (active)"},
      {"smiles": "C=C(C)C(=O)OCC(C)O", "note": "(centres undefined)", "Potency": "inactive"},
      {"smiles": "CCCCCCCCCCCCCCCC[N+](C)(C)Cc1ccccc1", "Potency": "29.8 µM (active) and 79.4 µM (active)"},
      {"smiles": "CCCC[P+](CCCC)(CCCC)CCCC", "Potency": "inactive"},
      {"smiles": "CC(O)(P(=O)(O)O)P(=O)(O)O", "Potency": "inactive"},
      {"smiles": "CC(=O)CC(c1ccccc1)c1c(O)c2ccccc2oc1=O", "note": "(centres undefined)", "Potency": "inactive"},
      {"smiles": "Nc1c2c(nc3ccccc13)CCCC2", "Potency": "inactive"},
      {"smiles": "COc1ccc2cc(S(=O)(=O)N[C@H](CC(=O)N[C@H](Cc3ccc(CN4[C@H](C)CCC[C@@H]4C)cc3)C(=O)N(C)C(C)C)c3ccc4c(c3)OCO4)ccc2c1", "Potency": "57.9 µM (active)"},
      {"smiles": "CN1CCC[C@H]1c1cccnc1", "Potency": "inactive"}
    ]}
  ]
}
